In PubChem BioAssay (NCI) one finds growth inhibition data, which are given here for 19 molecules.

Where “and” joins values, the source holds several entries; their conditions need not be identical. Identical values can stand only once. This is part of a sample that, as a whole, favours compounds with a hit. Of some 79,000 tested, about 15% had one in any assay. Unmarked numbers belong to inactive results. Calls of active or inactive are those of the source. Cut-off read from the data, not from the text of the source: active = growth inhibition above about 70%; inactive = the rest.

The nature of assay [1]: NCI Yeast Anticancer Drug Screen. Data for the rad50 strain (AID 155).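 Note: 0% = growth of vehicle-only cultures of the same strain.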 The settings on record: S. cerevisiae rad50 strain growth inhibition; at 50.0 µM; hits give high values. The gist of the method:
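DNA repair mutant yeast, compound exposure, growth read-out; inhibition is taken relative to vehicle.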

The nature of assay [2]: NCI Yeast Anticancer Drug Screen. Data for the mec2-1 strain (AID 157). The note with it: S. cerevisiae mec2-1 strain, at 50.0 µM, hits give high values. In a few lines:
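Readout is yeast growth inhibition, normalised to vehicle-treated controls, in the mec2-1 strain exposed to compound.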

A short description of assay [3]: NCI Yeast Anticancer Drug Screen. Data for the sgs1 mgt1 strain (AID 161).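 Note: 0% = growth of cultures given vehicle only.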 The settings on record: S. cerevisiae sgs1 mgt1 strain, at 50.0 µM, hits give high values. In a few lines: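 Percent growth inhibition was derived by comparing compound-exposed mutant yeast with vehicle-exposed cultures. The strain carries alterations in DNA damage repair.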
Assay [4] in a line: NCI Yeast Anticancer Drug Screen. Data for the cln2 rad14 strain (AID 165).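 Note: 0% = growth equal to vehicle treated cultures.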 The settings on record: S. cerevisiae cln2 rad14 strain, at 50.0 µM, hits give high values. In a few lines:
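Relative to vehicle controls, growth inhibition of compound-treated cln2 rad14 yeast was recorded.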

The nature of assay [5]: NCI Yeast Anticancer Drug Screen. Data for the bub3 strain (AID 167). The note with it: S. cerevisiae bub3 mutant strain, at 50.0 µM, hits give high values. The gist of the method:
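In this screen, a yeast mutant lacking normal mitotic checkpoint function is challenged with compound. Relative growth versus vehicle gives the inhibition value.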

The nature of assay [6]: NCI Yeast Anticancer Drug Screen. Data for the mlh1 rad18 strain (AID 175). The settings on record: S. cerevisiae mlh1 rad18 strain growth inhibition; at 50.0 µM; hits give high values. The gist of the method: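 Test agents were incubated with a yeast strain of defined genotype (DNA damage repair defect). Inhibition of growth was derived by comparison with vehicle-exposed cultures.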

Consider `O=[P+](O)O[P+](=O)O.O=[P+](O)O[P+](=O)O.O=[P+](O)O[P+](=O)O.O=[P+](O)O[P+](=O)O.[Cl][Pt].[Cl][Pt]`, for which the growth inhibition is -2.05% in assay [1]; 27.8% in assay [2]; 26.2% in assay [3]; -32.5% in assay [4]; 18.1% in assay [5]; 12.9% in assay [6].

For the molecule `O=C(COc1ccc(Cl)c(Cl)c1)NCCc1cc[n+](Cc2ccc(Cl)cc2S(=O)(=O)F)cc1`, the growth inhibition in assay [1] was 7.45%; in assay [2], 5.4%; in assay [3] it was -9.05%; in assay [4] it was 31.5%; in assay [5], 1.8%; in assay [6], 11.9%.

Consider `C=C(C)C1(CC)C(=O)NC(=O)N(C)C1=O` (centres undefined), for which the growth inhibition was 11.8% and -4.5% in assay [1]; 7.5% and 9.4% in assay [2]; -1.25% and -7.5% in assay [3]; 10.2% and -11.2% in assay [4]; 3.65% and 1.5% in assay [5]; -7.95% and -13.1% in assay [6].

With `COc1ccc2c3c1O[C@]1(C)C34CCN(C)C(C2)C42C=C[C@@]1(OC)c1c(O)ccc(O)c12`, the growth inhibition in assay [1] is 6.55%; in assay [2], -13.2%; in assay [3] it was -12.8%; in assay [4], 7.9%; in assay [5] it was -10.6%; in assay [6] it was -0.9%.

Regarding `CCOc1ccc([N+](=O)[O-])cc1CNCCBr`, the growth inhibition in assay [1] was 3.3%; in assay [2] it was -1.3%; in assay [3] it was -0.45%; in assay [4], -22.1%; in assay [5], -3.1%; in assay [6], 12.2%.

Consider `CCC(C)C1(CCc2ccccc2)C(=O)NC(=O)NC1=O` (centres undefined), for which the growth inhibition in assay [1] is -2.8%; in assay [2] it was -14.7%; in assay [3] it was 3.55%; in assay [4] it was -31.3%; in assay [5] it was 10.4%; in assay [6], -0.65%.

For the molecule `COc1ccc(C=O)cc1`, the growth inhibition in assay [1] was 41.5%; in assay [2], -10.2%; in assay [3] it was -7.5%; in assay [4] it was -21.2%; in assay [5] it was 0.8%; in assay [6], 21.5%.

Turning to `CCC[CH2][Sn]([CH2]C)([CH2]C)[CH2]C`, the growth inhibition in assay [1] is 40.4%; in assay [2], 17.8%; in assay [3], 35.7%; in assay [4], 15.8%; in assay [5] it was 20.9%; in assay [6], 31.3%.

As for `[CH3][Sn]([CH3])([CH3])[O]C(=O)C(O)c1ccccc1` (centres undefined), the growth inhibition in assay [1] was 11.6%; in assay [2], -7.7%; in assay [3], 5.1%; in assay [4] it was 9.4%; in assay [5], -0.05%; in assay [6], -2.3%.

Turning to `CC(C)(C)C1=C(Br)C(F)(C(C)(C)C)OP1(=O)c1ccccc1` (centres undefined), the growth inhibition in assay [1] was 88.7% (active); in assay [2] it was 92.3% (active); in assay [3], 90.5% (active); in assay [4] it was 90.5% (active); in assay [5], 90% (active); in assay [6], 91.6% (active).

Consider `O=CC(O)C(O)C1[O][Sb][O]C1CO` (centres undefined), for which the growth inhibition in assay [1] is 0.75%; in assay [2], -1.7%; in assay [3], -4.45%; in assay [4], -53.9%; in assay [5] it was -5.85%; in assay [6], -8.85%.

With `Cc1cc(N(CCCl)CCCl)ccc1C1N(Cc2ccc(N(C)C)cc2)CCN1Cc1ccc(N(C)C)cc1`, the growth inhibition was 13.5% in assay [1]; 1.55% in assay [2]; 16.4% in assay [3]; -3.4% in assay [4]; 1.6% in assay [5]; 18.6% in assay [6].

Regarding `Cc1ccc(S(=O)(=O)CC([Se]C#N)c2ccccc2)cc1` (centres undefined), the growth inhibition in assay [1] was -21.1%; in assay [2], 2.2%; in assay [3], -15.1%; in assay [4] it was -3.9%; in assay [5] it was -6.1%; in assay [6], 1.45%.

For `CCC1CN2CCC1CC2C(O)c1cc[n+]([O-])c2ccc(OC)cc12` (centres undefined), the growth inhibition was -11.7% in assay [1]; 7.25% in assay [2]; -7.6% in assay [3]; 1.75% in assay [4]; -8.05% in assay [5]; -12.4% in assay [6].

Consider `NC(=O)OCC(O)c1ccccc1` (centres undefined), for which the growth inhibition is -11.6% in assay [1]; 10% in assay [2]; -22.6% in assay [3]; -27.8% in assay [4]; -19.9% in assay [5]; 2.2% in assay [6].

Regarding `CCC12C=CCN3CCC4(c5ccc(OC)cc5N(C)C4C(O)(C(=O)OC)C1OC(C)=O)C32` (centres undefined) (tested in a mixture with another compound), the growth inhibition in assay [1] was 5.3% and 8.35%; in assay [2], 5.4% and 17.2%; in assay [3], -5.85% and 11.3%; in assay [4], -10.7% and 2.25%; in assay [5], -3.15% and 0.7%; in assay [6], 25.4% and 22.1%.

Consider `CN1Cc2cc3cc4c(cc3nc2N(C)C1)OCCO4`, for which the growth inhibition is 1.5% in assay [1]; 12.2% in assay [2]; -1.5% in assay [3]; 11.4% in assay [4]; 8.9% in assay [5]; 15.1% in assay [6].

As for `COC(=O)C1(C(=O)OC)ON1C(C)(C)C` (centres undefined), the growth inhibition in assay [1] is -48.5%; in assay [2], -17.6%; in assay [3], -17.6%; in assay [4], -57.8%; in assay [5], -5%; in assay [6] it was -11.6%.

Take `[Cl][Sn]([Cl])([c]1ccccc1)[c]1ccccc1.c1ccncc1`: the growth inhibition in assay [1] was 96.8% (active); in assay [2] it was 98.8% (active); in assay [3] it was 98.8% (active); in assay [4] it was 97.5% (active); in assay [5] it was 98.1% (active); in assay [6], 97.7% (active).
